Among the data in ChEMBL document CHEMBL1961873, “Compounds: GSK PKIS; Assays: Nanosyn kinase panel” (2012) are inhibition values, retold here.

Assay [1] deals with Sphingosine kinase 1 (Homo sapiens) (UniProt Q9NYA1). Particulars: at 1 µM.
Assay [2] has as its target T1, Sphingosine kinase 2 (Homo sapiens) (UniProt Q9NRA0).
T1 sequence (whole entry): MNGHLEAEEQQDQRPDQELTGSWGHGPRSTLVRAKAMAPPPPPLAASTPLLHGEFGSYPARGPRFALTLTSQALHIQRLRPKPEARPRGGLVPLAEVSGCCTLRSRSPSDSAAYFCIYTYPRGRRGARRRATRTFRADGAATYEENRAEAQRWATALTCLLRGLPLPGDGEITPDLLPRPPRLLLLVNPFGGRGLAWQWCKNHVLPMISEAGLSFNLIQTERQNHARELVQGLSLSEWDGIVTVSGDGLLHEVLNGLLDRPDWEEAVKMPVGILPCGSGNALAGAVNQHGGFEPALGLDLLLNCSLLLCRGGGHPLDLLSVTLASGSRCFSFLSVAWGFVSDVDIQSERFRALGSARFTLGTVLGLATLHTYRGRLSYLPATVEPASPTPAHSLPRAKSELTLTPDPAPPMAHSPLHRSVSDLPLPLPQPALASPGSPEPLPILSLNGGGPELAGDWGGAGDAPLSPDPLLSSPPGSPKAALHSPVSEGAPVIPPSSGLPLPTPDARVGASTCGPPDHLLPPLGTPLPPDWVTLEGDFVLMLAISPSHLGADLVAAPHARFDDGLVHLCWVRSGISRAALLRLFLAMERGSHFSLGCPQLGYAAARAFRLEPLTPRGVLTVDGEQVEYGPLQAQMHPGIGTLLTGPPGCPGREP
The following applies: at 0.1 µM.

Assay [3] concerns the target T1, Sphingosine kinase 2 (Homo sapiens). The following applies: at 1 µM.
Assay [4] addresses Casein kinase II subunit alpha (Homo sapiens) (UniProt P68400). Particulars: at 0.1 µM.
The target is the same in assay [5]. Particulars: at 1 µM.
The target of assay [6] is T2, Inhibitor of nuclear factor kappa-B kinase subunit alpha (Homo sapiens) (UniProt O15111).
T2 sequence (whole entry): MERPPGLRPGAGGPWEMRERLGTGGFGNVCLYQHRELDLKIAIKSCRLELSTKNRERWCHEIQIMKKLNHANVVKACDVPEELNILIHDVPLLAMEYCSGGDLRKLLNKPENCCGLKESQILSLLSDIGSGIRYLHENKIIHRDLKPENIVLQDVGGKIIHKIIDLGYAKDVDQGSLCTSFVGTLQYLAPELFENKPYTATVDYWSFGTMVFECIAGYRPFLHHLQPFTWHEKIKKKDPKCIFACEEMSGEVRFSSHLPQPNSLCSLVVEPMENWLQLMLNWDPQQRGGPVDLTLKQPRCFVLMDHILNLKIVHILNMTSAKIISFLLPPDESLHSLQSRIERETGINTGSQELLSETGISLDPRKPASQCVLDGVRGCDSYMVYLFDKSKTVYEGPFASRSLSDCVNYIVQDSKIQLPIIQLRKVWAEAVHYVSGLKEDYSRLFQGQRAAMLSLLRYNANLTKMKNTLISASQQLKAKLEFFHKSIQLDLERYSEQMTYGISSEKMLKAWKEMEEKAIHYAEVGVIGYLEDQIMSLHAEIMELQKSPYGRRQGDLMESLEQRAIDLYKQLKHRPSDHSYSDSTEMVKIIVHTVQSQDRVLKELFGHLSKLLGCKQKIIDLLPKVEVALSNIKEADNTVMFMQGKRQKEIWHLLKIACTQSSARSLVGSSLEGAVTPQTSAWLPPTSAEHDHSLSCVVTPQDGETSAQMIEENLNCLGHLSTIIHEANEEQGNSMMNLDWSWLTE
The following applies: at 0.1 µM.

The target in assay [7] is T2, Inhibitor of nuclear factor kappa-B kinase subunit alpha (Homo sapiens). The following applies: at 1 µM.
Assay [8] addresses T3, Inhibitor of nuclear factor kappa-B kinase subunit beta (Homo sapiens) (UniProt O14920).
T3 sequence (whole entry): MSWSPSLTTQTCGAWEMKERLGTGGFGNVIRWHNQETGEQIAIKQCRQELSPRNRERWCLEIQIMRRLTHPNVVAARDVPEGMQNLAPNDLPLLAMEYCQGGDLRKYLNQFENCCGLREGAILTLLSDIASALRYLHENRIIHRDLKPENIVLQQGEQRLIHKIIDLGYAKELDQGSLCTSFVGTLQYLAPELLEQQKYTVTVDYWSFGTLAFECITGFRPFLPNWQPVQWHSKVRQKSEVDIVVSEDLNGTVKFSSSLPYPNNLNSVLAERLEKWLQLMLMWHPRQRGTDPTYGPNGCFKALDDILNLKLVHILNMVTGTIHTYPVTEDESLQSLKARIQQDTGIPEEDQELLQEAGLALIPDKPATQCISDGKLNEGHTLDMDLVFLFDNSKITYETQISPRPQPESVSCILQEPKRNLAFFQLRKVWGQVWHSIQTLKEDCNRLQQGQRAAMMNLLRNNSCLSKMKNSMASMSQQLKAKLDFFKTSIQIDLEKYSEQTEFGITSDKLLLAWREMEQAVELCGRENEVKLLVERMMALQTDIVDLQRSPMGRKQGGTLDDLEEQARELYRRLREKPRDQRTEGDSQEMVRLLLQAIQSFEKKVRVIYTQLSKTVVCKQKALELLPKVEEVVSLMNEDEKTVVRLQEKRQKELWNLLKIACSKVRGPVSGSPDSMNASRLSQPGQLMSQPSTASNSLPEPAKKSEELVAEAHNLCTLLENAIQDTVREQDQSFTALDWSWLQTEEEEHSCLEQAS
The following applies: at 0.1 µM.

Assay [9] concerns the target T3, Inhibitor of nuclear factor kappa-B kinase subunit beta (Homo sapiens). The following applies: at 1 µM.
The target of assay [10] is T4, Inhibitor of nuclear factor kappa-B kinase subunit epsilon (Homo sapiens) (UniProt Q14164).
T4 sequence (whole entry): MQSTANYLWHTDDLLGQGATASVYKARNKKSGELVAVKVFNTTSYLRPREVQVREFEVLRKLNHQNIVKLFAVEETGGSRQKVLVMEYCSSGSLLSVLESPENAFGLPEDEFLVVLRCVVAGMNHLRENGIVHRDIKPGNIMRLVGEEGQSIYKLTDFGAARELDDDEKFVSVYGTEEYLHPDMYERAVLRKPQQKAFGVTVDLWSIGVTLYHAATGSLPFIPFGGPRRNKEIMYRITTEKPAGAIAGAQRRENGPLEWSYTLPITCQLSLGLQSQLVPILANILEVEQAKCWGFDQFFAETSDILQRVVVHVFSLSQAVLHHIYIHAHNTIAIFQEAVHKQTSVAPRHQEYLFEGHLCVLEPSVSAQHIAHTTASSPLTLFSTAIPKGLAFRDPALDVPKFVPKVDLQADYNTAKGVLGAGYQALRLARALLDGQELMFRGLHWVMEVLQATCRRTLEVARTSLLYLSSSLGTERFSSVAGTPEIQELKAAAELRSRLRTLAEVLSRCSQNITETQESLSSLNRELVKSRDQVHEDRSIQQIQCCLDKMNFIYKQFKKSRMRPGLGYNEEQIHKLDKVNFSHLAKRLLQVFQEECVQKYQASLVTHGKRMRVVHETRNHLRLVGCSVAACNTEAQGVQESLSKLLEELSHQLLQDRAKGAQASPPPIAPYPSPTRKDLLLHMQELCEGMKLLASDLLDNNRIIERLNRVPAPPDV
The following applies: at 0.1 µM.

Assay [11] concerns the target T4, Inhibitor of nuclear factor kappa-B kinase subunit epsilon (Homo sapiens). Particulars: at 1 µM.
Assay [12] deals with T5, Serine/threonine-protein kinase Nek1 (Homo sapiens) (UniProt Q96PY6).
T5 sequence (whole entry): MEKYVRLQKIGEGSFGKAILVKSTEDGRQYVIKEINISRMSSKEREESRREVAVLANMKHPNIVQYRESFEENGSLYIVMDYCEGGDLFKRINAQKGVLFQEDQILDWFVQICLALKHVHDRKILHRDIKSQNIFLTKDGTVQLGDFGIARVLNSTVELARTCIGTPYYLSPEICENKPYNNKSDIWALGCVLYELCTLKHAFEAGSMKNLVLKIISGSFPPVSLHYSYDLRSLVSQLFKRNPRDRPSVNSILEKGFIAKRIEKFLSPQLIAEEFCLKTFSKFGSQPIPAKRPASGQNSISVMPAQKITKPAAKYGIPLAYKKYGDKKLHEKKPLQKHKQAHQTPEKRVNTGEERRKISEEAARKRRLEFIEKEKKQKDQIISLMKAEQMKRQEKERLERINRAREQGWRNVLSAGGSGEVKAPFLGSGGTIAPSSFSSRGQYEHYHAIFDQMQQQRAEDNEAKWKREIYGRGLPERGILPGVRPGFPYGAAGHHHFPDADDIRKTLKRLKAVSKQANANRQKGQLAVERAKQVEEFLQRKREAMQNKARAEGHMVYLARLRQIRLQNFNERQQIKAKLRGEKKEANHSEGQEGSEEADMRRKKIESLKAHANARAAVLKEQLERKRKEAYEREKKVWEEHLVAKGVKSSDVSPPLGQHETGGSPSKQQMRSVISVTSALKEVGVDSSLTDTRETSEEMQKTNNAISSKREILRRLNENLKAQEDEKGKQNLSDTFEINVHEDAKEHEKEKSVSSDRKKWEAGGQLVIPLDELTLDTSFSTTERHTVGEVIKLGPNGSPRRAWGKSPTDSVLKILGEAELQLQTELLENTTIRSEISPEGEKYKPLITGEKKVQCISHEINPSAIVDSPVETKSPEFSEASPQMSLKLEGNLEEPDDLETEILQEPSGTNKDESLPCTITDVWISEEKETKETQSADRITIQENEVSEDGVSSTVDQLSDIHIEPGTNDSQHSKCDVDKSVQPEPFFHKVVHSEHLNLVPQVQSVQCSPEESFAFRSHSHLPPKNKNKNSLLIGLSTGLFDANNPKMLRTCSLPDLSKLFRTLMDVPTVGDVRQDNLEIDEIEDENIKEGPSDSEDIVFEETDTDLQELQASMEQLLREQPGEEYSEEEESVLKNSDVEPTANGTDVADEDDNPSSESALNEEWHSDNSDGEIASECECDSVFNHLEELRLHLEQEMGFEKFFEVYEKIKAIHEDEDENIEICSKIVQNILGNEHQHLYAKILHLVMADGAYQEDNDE
Particulars: at 0.1 µM.

Assay [13] deals with T5, Serine/threonine-protein kinase Nek1 (Homo sapiens). Particulars: at 1 µM.
In assay [14] the target is T6, Serine/threonine-protein kinase Nek2 (Homo sapiens) (UniProt P51955).
T6 sequence (whole entry): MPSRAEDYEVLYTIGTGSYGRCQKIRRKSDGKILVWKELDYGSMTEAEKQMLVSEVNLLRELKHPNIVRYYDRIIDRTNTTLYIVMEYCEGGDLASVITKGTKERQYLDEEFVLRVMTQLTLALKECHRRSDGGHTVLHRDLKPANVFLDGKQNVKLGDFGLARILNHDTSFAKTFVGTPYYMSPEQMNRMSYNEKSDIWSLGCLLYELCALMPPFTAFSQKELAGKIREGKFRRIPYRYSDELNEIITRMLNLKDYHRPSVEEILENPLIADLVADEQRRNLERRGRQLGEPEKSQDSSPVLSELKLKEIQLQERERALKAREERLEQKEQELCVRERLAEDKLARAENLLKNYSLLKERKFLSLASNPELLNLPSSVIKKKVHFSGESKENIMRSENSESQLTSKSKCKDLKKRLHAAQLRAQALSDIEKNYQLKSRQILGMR
Particulars: at 0.1 µM.

Assay [15] deals with T6, Serine/threonine-protein kinase Nek2 (Homo sapiens). Particulars: at 1 µM.
In assay [16] the target is Serine/threonine-protein kinase Nek6 (Homo sapiens) (UniProt Q9HC98). The following applies: at 0.1 µM.
Serine/threonine-protein kinase Nek6 (Homo sapiens), sequence (Q9HC98 whole entry): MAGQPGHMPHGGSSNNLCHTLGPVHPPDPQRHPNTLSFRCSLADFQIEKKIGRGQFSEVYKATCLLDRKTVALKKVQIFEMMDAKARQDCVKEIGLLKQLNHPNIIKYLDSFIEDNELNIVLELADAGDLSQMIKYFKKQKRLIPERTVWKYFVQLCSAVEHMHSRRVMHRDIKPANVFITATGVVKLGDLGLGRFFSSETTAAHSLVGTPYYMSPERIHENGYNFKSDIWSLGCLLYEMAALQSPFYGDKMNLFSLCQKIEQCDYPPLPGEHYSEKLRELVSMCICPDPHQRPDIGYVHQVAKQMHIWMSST
Assay [17] shares this target. The following applies: at 1 µM.
For assay [18], the target named is Serine/threonine-protein kinase Nek7 (Homo sapiens) (UniProt Q8TDX7). Particulars: at 0.1 µM.
Serine/threonine-protein kinase Nek7 (Homo sapiens), sequence (Q8TDX7 whole entry, looked up): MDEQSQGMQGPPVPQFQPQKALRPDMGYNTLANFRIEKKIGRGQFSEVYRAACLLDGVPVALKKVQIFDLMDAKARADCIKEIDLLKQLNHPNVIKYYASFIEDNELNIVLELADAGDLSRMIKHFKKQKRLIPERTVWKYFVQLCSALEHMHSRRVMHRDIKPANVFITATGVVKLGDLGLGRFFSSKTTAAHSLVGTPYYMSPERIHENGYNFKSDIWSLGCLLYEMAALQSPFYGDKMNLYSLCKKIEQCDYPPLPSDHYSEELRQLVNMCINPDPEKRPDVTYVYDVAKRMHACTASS
Assay [19] shares this target. The following applies: at 1 µM.
In assay [20] the target is T7, Serine/threonine-protein kinase Nek9 (Homo sapiens) (UniProt Q8TD19).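 Also: reported value is the mean percent inhibition of NEK9.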
T7 sequence (whole entry): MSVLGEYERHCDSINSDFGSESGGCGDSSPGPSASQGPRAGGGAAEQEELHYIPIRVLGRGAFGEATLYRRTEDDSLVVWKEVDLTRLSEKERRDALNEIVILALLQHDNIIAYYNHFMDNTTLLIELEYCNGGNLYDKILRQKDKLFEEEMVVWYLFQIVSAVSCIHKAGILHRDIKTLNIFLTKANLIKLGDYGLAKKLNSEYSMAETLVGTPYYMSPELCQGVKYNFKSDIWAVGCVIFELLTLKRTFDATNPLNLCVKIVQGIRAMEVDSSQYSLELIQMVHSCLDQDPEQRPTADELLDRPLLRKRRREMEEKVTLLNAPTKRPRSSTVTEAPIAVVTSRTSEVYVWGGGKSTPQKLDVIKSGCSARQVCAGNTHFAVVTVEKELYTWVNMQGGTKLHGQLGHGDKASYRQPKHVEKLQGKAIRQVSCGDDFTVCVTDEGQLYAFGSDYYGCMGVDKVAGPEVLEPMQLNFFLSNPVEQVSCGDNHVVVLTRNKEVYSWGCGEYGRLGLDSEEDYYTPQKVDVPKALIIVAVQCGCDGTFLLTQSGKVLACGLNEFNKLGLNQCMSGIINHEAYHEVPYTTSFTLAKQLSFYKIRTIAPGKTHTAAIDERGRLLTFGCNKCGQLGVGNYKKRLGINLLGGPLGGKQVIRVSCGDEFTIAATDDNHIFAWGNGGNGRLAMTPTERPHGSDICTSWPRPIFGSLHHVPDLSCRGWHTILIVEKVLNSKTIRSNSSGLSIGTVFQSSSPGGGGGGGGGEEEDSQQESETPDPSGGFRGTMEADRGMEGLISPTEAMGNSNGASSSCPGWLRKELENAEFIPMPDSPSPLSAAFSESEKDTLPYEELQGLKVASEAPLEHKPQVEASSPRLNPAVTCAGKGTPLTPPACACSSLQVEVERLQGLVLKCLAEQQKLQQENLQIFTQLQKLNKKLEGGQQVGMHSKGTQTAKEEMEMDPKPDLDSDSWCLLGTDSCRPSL
The following applies: at 0.1 µM.

Casein kinase II subunit alpha (Homo sapiens), sequence (P68400 whole entry, looked up): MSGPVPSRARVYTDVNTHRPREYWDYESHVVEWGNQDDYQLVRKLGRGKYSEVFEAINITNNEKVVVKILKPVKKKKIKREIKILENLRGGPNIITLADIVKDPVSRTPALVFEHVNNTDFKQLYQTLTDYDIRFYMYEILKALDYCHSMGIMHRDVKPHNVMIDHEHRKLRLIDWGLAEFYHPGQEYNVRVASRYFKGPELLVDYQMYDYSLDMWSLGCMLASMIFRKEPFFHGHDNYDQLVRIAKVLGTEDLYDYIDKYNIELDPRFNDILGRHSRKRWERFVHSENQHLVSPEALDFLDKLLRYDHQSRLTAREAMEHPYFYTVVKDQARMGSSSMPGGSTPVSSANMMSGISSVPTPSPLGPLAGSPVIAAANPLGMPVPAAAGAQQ
Sphingosine kinase 1 (Homo sapiens), sequence (Q9NYA1 whole entry): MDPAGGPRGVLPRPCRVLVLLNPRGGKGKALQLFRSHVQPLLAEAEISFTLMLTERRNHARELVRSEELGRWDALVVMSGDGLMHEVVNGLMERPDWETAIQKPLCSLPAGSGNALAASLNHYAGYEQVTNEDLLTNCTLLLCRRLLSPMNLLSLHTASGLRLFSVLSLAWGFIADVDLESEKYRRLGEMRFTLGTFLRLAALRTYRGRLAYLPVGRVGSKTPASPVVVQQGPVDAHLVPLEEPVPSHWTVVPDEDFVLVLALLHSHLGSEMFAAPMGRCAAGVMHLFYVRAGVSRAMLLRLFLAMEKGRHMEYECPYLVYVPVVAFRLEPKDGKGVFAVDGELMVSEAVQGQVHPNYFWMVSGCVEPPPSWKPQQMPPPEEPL

For orientation: inhibition means the drop in the measured response relative to a control, in per cent. Consider `COc1ccc(-c2nn3ncccc3c2-c2ccnc(Nc3ccc(F)c(F)c3)n2)cc1`, for which the inhibition in assay [1] is -4.19%; in [2] it was 5.2%; in assay [3], 0%; in assay [4], 5.76%; in assay [5], 10.5%; in assay [6] it was 3.55%. Also, the inhibition is 8.81% in assay [7]; 4.66% in assay [8]; 5.58% in [9]; 9.89% in [10]; 88.2% in assay [11]; 1.08% in assay [12]. In addition, the inhibition was 2.15% in assay [13]; 3.89% in [14]; 2.89% in assay [15]; 3.33% in assay [16]; 5.18% in assay [17]; 3.7% in assay [18]. Further, the inhibition stood at 4.42% in assay [19] and 7.45% in assay [20].
